Data: the supplement of paper PMC6555819

Test system: VDR:RXRa (NR concentration 270 nM, RXRa partner concentration 90 nM)
Experiment: PBM binding z-score (relative to random genomic background probes); higher = stronger binding; sequences stand for … in GC…GCGATTGACAGCGTAGAATGAAGG
Protocol: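 Protein-binding microarray (Agilent 4x180K custom design, double-stranded 60-nt probes: 5' GC cap, 34-nt variable region, 24-nt constant primer region; full probe sequence given). Purified or IVT nuclear receptor:RXRα heterodimers (3:1 NR:RXRα, mostly 270:90 nM) or homodimers were incubated for 1 h in PBS with 2% milk and no ligand, then detected with Alexa488 antibodies. Fluorescence from o1-orientation probes (~5 replicates averaged) was converted to z-scores against 500 random hg19 background probes. Variable regions are seed direct-repeat (DR0–DR5) sites, all their single-nucleotide variants and half-site ablations.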

| Sequence | PBM binding z-score |
| --- | --- |
| GCTTGTAGTTCAAGGTTAAGAAAGACTAAGCTAA | 1.46 |
| GTACCAAGTTGAATAGGTCGTTGATGAGTAGGCG | 0.387 |
| TCTATGAGTTGAAGGGCAACCGACGAGTCCGTTT | 0.953 |
| CGAACGAGGGCATGAGTTGATATCAAATGCCGAT | 1.44 |
| CCTTACGGGTCAAAGTTATAGCACGGGTGGTACG | 3.54 |
| TAGCCTAGGTCATGTGGGCCAGTATAGTGTCGGC | 2.62 |
| ACAGACAGGTGATGAAGGTAACTCAAGCTATCAT | 0.0355 |
| TCTAGTTGGTCACGGAGGTCACGCACGACGGGTA | 5.99 |
| GCTGCTAGGTAAACTGATGGTCAGCTAAAGCTCG | -0.576 |
| CAAACTATGTCACCGGAAGGTCAAAGTCCGCATG | 3.84 |
| ACTAGTTGGTCAGCAGAGGTCACACACAATTCGG | 4.87 |
| CGTCCAAGGTCAGCAGATCAGTGAAAGCGACGTG | 2.37 |
| ATCTCTAGGTAAAGCTCAGTGAAAGATCGATAGA | -0.295 |
| ATATGTAGGGTAAGGGTCATTCAGGTTGGTTCGC | 5.59 |
| TCTAGCAGGCAAGAGGGTCACTCAAGAGGTACGG | 2.01 |
| AGTCAAAGTTCATCTAGGTAACGTCAGATATGCT | 5.17 |
| ATGGAAAGGTCGACGAGGTGAGTATACACCGTTT | 5.25 |
| ACTAGCAGGCCAAGCTTGGGTCACTCAAACAAAG | 0.122 |
| AGTCAAAGATCAGGACGAGGTAACGTAAAGCACG | -0.216 |
| GCTATTAGTTGAAAGGGCGACCGAATGATTCTCG | -0.17 |

| Sequence | PBM binding z-score |
| --- | --- |
| TCAGACAGGTGAAGGTAAATCAGGTACGCAGTCG | 1.2 |
| AGAATGAGGTTATTAAGATGAGGGAATTGCGGTC | 1.15 |
| TGAATGAGGTTGAAGATCAGGGAACGTGGCGTCG | -0.171 |
| CCTACTGGGCCAACGGTCATTGATTCCAATGCTC | -0.502 |
| ATAACAAGGTGATCGTGAGGTCGTTGATACTAAC | 2.97 |
| CCTTGGAGGACAACAGGAGGTCAGAGCTGCCAGA | 1.99 |
| ATCTCTAGGTAAGACGCAGTTCAGTGAAGAACGC | 0.101 |
| CCCACTGGGGCAGAAAGGTTACCATACCATCCGG | 0.905 |
| TGAATGAGGTTAAAGATCAGGCAACGTGGCGTCG | 1.88 |
| AATACAGGGTCACTAGTCCAGAGTAGGTACGAAT | 4.05 |
| ATCGAAAGGTCGAGATGAGTATAGAGAAAGGGAA | 2.4 |
| GGAACGAGTGCAAGTTGATAGCAGAGTTTGATGG | 0.646 |
| GCGGCTAGGTCAGGTTGGTCAGCTAACGGGTACG | 0.482 |
| CGTCCAAGGTCATAGGAGGTGAGTGAAGACAGAT | 4.7 |
| ACTATTAGTTGACGTAGGGCAACCGATACGACGC | 0.19 |
| GTTATTAGTTGAAAGGGCAACCGAATGATTCTCG | 1.24 |
| ATCTCTAGGTAACAAGTTCAGCGAAAGAGAGGAC | 2.45 |
| GATACAGGGTCAAGGCCAGAGTGCGCGTATTGAT | 4.23 |
| CCGACCGGGGCATAAGGTTACCATAAGCCAGCCC | 0.666 |
| ATCGAAAGGTCGTGCGGTGAGTATACAGAAAGGC | 3.46 |
